Measured values reported in article PMC10812921, “Transcriptional Coactivator BOB1 (OBF1, OCA-B) Modulates the Specificity of DNA Recognition by the POU-Domain Factors OCT1 and OCT2 in a Monomeric Configuration”.

What was measured:
POU1 (OCT1 POU domain) = POU1 (OCT1 POU domain) (human, UniProt P14859 260-458); assay: EMSA-SELEX-seq; no BOB1; 20 mM Tris-HCl pH 7.6, 140 mM NaCl, 10% glycerol, 0.5 mM EDTA, 0.05% Triton X-100, 0.1 mg/mL BSA, 0.1 mg/mL poly(dI-dC), 5 mM DTT, room temperature, 20 min; high values mean tight binding; conditions: protein: recombinant; dsDNA, one strand shown
Procedure, shortened: (§1)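 With or without 28 ng coactivator protein, 30 ng of tagged POU-domain protein was combined with 300 ng of a PCR-amplified double-stranded random 35-nt library in 20 μL Tris–HCl pH 7.6 binding buffer for 20 min at RT. The protein came from E. coli BL21 and had been purified under denaturing conditions and renatured. Four rounds of cutting complex bands from native 6% PAGE, elution and PCR amplification preceded Illumina sequencing. The binding preference figure is the percentage of sequenced 8-mers matching a motif pattern.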

POU2 (OCT2 POU domain) = target: T1, POU2 (OCT2 POU domain) (human, UniProt P09086 175-386); assay: as above; conditions: protein: recombinant; dsDNA, one strand shown
T1 sequence: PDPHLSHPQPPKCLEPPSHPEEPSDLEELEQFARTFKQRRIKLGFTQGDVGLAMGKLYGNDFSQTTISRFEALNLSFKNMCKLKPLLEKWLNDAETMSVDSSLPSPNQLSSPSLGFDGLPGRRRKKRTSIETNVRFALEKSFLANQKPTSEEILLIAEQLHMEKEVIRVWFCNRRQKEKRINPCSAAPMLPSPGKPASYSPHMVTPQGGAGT
Procedure, shortened: as §1

[1] = target: POU1 (OCT1 POU domain);BOB1 (OBF1, OCA-B) (human;human, UniProt P14859;Q16633 260-458;1-256, |); assay: EMSA-SELEX-seq; with BOB1 (ternary complex band); 20 mM Tris-HCl pH 7.6, 140 mM NaCl, 10% glycerol, 0.5 mM EDTA, 0.05% Triton X-100, 0.1 mg/mL BSA, 0.1 mg/mL poly(dI-dC), 5 mM DTT, room temperature, 20 min; high values mean tight binding; conditions: protein: recombinant;recombinant; copies: 1;1; dsDNA, one strand shown
Procedure, shortened: as §1

[2] = target: T2, POU2 (OCT2 POU domain);BOB1 (OBF1, OCA-B) (human;human, UniProt P09086;Q16633 175-386;1-256, |); assay: as above; conditions: protein: recombinant;recombinant; copies: 1;1; dsDNA, one strand shown
T2 sequence 1: T1 sequence
T2 sequence 2: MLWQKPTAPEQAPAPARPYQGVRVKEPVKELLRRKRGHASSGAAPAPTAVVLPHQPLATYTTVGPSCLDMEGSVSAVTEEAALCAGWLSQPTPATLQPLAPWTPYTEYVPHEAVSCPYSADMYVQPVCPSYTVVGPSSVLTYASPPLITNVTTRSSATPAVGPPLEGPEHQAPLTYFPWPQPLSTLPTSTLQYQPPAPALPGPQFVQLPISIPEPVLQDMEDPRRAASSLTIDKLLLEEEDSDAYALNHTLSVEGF
Procedure, shortened: as §1

POU1 (OCT1 POU domain), sequence (P14859 260-458): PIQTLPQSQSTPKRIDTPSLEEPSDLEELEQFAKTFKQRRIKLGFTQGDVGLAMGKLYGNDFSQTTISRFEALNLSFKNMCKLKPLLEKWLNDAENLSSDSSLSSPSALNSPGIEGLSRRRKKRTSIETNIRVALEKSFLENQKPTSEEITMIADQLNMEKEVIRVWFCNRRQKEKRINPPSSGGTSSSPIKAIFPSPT

Row | Sequence | binding signal (POU1 (OCT1 POU domain)) | binding signal (POU2 (OCT2 POU domain)) | binding signal [1] | binding signal [2]
1 | ATTCGAAG | 0.0564 % of ANNNNAAN 8-mers | 0.0656 % of ANNNNAAN 8-mers | 0.0464 % of ANNNNAAN 8-mers | 0.0405 % of ANNNNAAN 8-mers
2 | ATCGTAAA | 0.0553 % of ANNNNAAN 8-mers | 0.0552 % of ANNNNAAN 8-mers | 0.0531 % of ANNNNAAN 8-mers | 0.0471 % of ANNNNAAN 8-mers
3 | AACCGAAT | 0.0412 % of ANNNNAAN 8-mers | 0.0363 % of ANNNNAAN 8-mers | 0.0324 % of ANNNNAAN 8-mers | 0.0487 % of ANNNNAAN 8-mers
4 | AGTCAAAA | 0.164 % of ANNNNAAN 8-mers | 0.117 % of ANNNNAAN 8-mers | 0.265 % of ANNNNAAN 8-mers | 0.115 % of ANNNNAAN 8-mers
5 | ACGTAAAG | 0.0416 % of ANNNNAAN 8-mers | 0.0409 % of ANNNNAAN 8-mers | 0.0667 % of ANNNNAAN 8-mers | 0.0479 % of ANNNNAAN 8-mers
6 | AATCGAAC | 0.0366 % of ANNNNAAN 8-mers | 0.0334 % of ANNNNAAN 8-mers | 0.0347 % of ANNNNAAN 8-mers | 0.0512 % of ANNNNAAN 8-mers
7 | AGGTAAAT | 0.379 % of ANNNNAAN 8-mers | 0.269 % of ANNNNAAN 8-mers | 0.55 % of ANNNNAAN 8-mers | 0.391 % of ANNNNAAN 8-mers
8 | AATAGAAA | 0.0759 % of ANNNNAAN 8-mers | 0.0972 % of ANNNNAAN 8-mers | 0.0858 % of ANNNNAAN 8-mers | 0.071 % of ANNNNAAN 8-mers
9 | AATCAAAT | 0.295 % of ANNNNAAN 8-mers | 0.212 % of ANNNNAAN 8-mers | 0.419 % of ANNNNAAN 8-mers | 0.301 % of ANNNNAAN 8-mers
10 | ACTGAAAC | 0.0164 % of ANNNNAAN 8-mers | 0.019 % of ANNNNAAN 8-mers | 0.0238 % of ANNNNAAN 8-mers | 0.0173 % of ANNNNAAN 8-mers
11 | ATCCAAAC | 0.0233 % of ANNNNAAN 8-mers | 0.0178 % of ANNNNAAN 8-mers | 0.0343 % of ANNNNAAN 8-mers | 0.0264 % of ANNNNAAN 8-mers
12 | ATTGGAAC | 0.0313 % of ANNNNAAN 8-mers | 0.0426 % of ANNNNAAN 8-mers | 0.0304 % of ANNNNAAN 8-mers | 0.0388 % of ANNNNAAN 8-mers
13 | ATAACAAT | 0.0622 % of ANNNNAAN 8-mers | 0.088 % of ANNNNAAN 8-mers | 0.0496 % of ANNNNAAN 8-mers | 0.0735 % of ANNNNAAN 8-mers
14 | ACCCTAAT | 0.037 % of ANNNNAAN 8-mers | 0.0518 % of ANNNNAAN 8-mers | 0.0273 % of ANNNNAAN 8-mers | 0.0223 % of ANNNNAAN 8-mers
15 | AGCATAAA | 0.204 % of ANNNNAAN 8-mers | 0.213 % of ANNNNAAN 8-mers | 0.0566 % of ANNNNAAN 8-mers | 0.0867 % of ANNNNAAN 8-mers
